# FBA Mtb inh: inhibitors of M. tuberculosis fructose-bisphosphate aldolase | inhibition, % at 1 µM | actives 2.3% (n = 360,000) | AID 588726 | purified M. tuberculosis FBA, fluorescence read-out | P9WQA3; in the data active = inhibition above about 27%
# PrP UTR inh: suppresses PrP 5' UTR mRNA reporter expression. inhibition, % (no concentration beside the values). AID 488862. actives 0.35% (n = 340,000). cell-based PrP 5' UTR mRNA reporter, plate reader; in the data active = inhibition above about 52%
# Mtb hypoxia rep: inhibitors of hypoxia-regulated fluorescent reporter in Mycobacterium tuberculosis; M. tuberculosis hypoxia-regulated fluorescent reporter, fluorescence; fluorescence inhibition, % (concentration not given with the values); actives 0.1% (n = 300,000); AID 1159583; in the data active = fluorescence inhibition mostly above about 23%, no sharp cut-off; inactive = mostly below about 17%
# GDH-TPI counter: inhibits GDH-TPI coupling enzymes, artifact for Mtb FBA screen | AID 588335 | GDH-TPI coupled enzyme counterscreen, NADH absorbance | actives 1.2% (n = 360,000) | inhibition, % at 4.8 µM; in the data active = inhibition above about 30%
# PrPC TRFRET: reduces human prion protein on the cell surface; P04156; cell surface PrPC, TR-FRET read-out; inhibition, % at 13.8 µM; actives 0.43% (n = 370,000); in the data active = inhibition above about 24%
# Y pestis TopoI: Y. pestis Topo-I inhibition via cleavage products | Y. pestis Topo-I cleavage product accumulation, plate reader | activity, % at 10 µM | actives 0.064% (n = 360,000); in the data active = activity above about 50%, passing the limit was not always enough; inconclusive = no clear call, values can overlap the other calls
# PrPC confirm: cell surface PrPC inhibition, TR-FRET confirmation; actives 65% (n = 1,500); AID 743200; inhibition, % at 13.8 µM; cell surface PrPC level; shares compounds with PrPC TRFRET; in the data active = inhibition above about 25%
# LD9 cytotox: kills or reduces viability of LD9 cells in PrPc counter-screen; shares compounds with PrPC TRFRET; LD9 cells cytotoxicity, luminescence viability; inhibition, % at 13.8 µM; actives 29% (n = 1,500); AID 743201; in the data active = inhibition above about 9.5%
# Hits are given with their value; - = inactive; ? = inconclusive; . = no result shown. A selection: hits, their analogues and other compounds. The true share with any hit is near 3.8%.
SMILES,FBA Mtb inh,PrP UTR inh,Mtb hypoxia rep,GDH-TPI counter,PrPC TRFRET,Y pestis TopoI,PrPC confirm,LD9 cytotox
CCCn1c(=N)c(S(=O)(=O)c2ccccc2)cc2c(=O)n3ccccc3nc21,-,-,-,-,-,-,.,.
N#Cc1c(N)n(C2OC(CO)C(O)C2O)c2ncnc(N)c12 (stereo unspecified),-,-,.,-,26,-,30,34
CCc1nc(SCC(=O)NNC(=O)C(C)C)c2ccccc2n1,-,-,-,-,104,-,114,-
CS(=O)(=O)c1ncc(Cl)c(C(=O)Nc2ccc3ccccc3c2)n1,-,-,-,-,84,-,77,87
Cn1c(C(=O)NN)cc2cc(Oc3ccccc3)ccc21,-,-,-,-,-,-,.,.
CC1CCN(C(=O)CSc2nnc(CSc3ncccn3)n2C)CC1,-,-,-,-,25,-,-,-
COc1cc(N(C)C)ccc1C=c1c2ccccc2n2c1cc(-c1ccccc1)[n+]2C,-,-,.,-,30.8,-,47.7,68.3
CC(=O)NCC1COc2ccccc2O1 (stereo unspecified),-,-,-,-,-,-,.,.
CCOc1ccc(-c2cc(C(=O)NCCCn3ccnc3)c3cc(Br)ccc3n2)cc1,-,-,.,-,25,-,82,-
O=C(COc1nsnc1N1CCOCC1)Nc1ccc(Cl)cc1,-,-,-,-,26,-,-,-
Cc1cc2cc(CNS(=O)(=O)c3ccc4ccccc4c3)ccc2n1C,-,-,-,-,43.2,-,37.0,-
CCc1nc(SCC(=O)Nc2ccc(N(C)C)cc2)c2ccccc2n1,-,-,-,-,61,-,81,-
O=C(COC(=O)CSc1ccc2ccccc2c1Br)NC1CC1,-,-,-,-,56,-,79,-
CCCCC(=O)N1CC=CC(c2ccc(OC)cc2)N(Cc2ccc(F)cc2)C(=O)C1C (stereo unspecified),.,.,-,.,.,.,.,.
Cc1sc2ncnc(SCC(=O)Nc3ncccc3O)c2c1C,-,-,-,-,27,-,32,-
CCC(Sc1ncnc2sc(C)c(C)c12)C(=O)OC (stereo unspecified),-,-,.,-,80,-,106,-
CCC(=O)N1CCN(c2ccc(NC(=O)c3ccc([N+](=O)[O-])o3)cc2Cl)CC1,-,-,.,-,38.5,-,-,96.7
CC(=NNC(=O)CNC(=O)C1COc2ccccc2O1)c1ccco1 (stereo unspecified),.,.,-,.,.,.,.,.
CC(CC(=O)Nc1ccc2c(c1)OCO2)=NNC(=O)C(c1ccccc1)c1ccccc1,.,.,-,.,.,.,.,.
CCC1CCCCN1S(=O)(=O)c1ccc(NC(=O)c2nc(S(C)(=O)=O)ncc2Cl)cc1 (stereo unspecified),-,-,.,-,79,-,83,97
NC(=O)c1cc(NC(=O)CCc2nc3ccccc3s2)cc(C(N)=O)c1,-,-,-,-,37,-,31,-
CC(=NNS(=O)(=O)c1cccc([N+](=O)[O-])c1)c1ccncc1,.,.,-,.,.,.,.,.
COc1ccc2[nH]c3c(C)c4ccncc4c(C)c3c2c1,-,-,.,-,34,-,34,42
COc1ccc(/C=C2\SC(=O)N(CC(=O)NNC(=O)c3ccccc3O)C2=O)cc1OC,-,-,.,-,-,-,.,.
CCN1C(=O)C2C(C)C3=C4C(CC(C(=O)OC)=CC(C(=O)OC)C4C(CC)(CC)C3=O)C2C1=O (stereo unspecified),.,.,-,.,.,.,.,.
SMILES,FBA Mtb inh,PrP UTR inh,Mtb hypoxia rep,GDH-TPI counter,PrPC TRFRET,Y pestis TopoI,PrPC confirm,LD9 cytotox
C=CCN1N=C(/C=C/c2ccc(C)cc2)CCC1=O,-,-,-,-,-,-,.,.
COC(=O)c1ccc(COC(=O)CSCC(=O)Nc2ccc(C)cc2C)cc1,-,-,-,-,-,-,.,.
Cc1[nH]nc(C(F)(F)F)c1N=NN1CCOCC1,-,-,.,-,31,-,40,65
O=[N+]([O-])c1ccc(N2CCN(CC3CCCCC3)CC2)cc1,-,-,-,-,51,-,-,-
CNC(=O)[C@@H](NC(=O)[C@H](CC(C)C)[C@H](O)C(=O)NO)C(C)(C)C,.,.,.,.,60.6,.,65.4,-
O=C(CN1CCN(c2cccc(Cl)c2)CC1)N1CCCC1,-,-,.,-,-,-,.,.
CCN(CC(=O)Nc1c(F)cccc1F)C(=O)c1cc(-c2cccs2)nn1-c1ccccc1,-,-,-,-,25,-,28,-
CC(=NNC(=O)c1ccc(Cl)c(Cl)c1)c1cccc(NC(=O)C(C)C)c1,.,.,-,.,.,.,.,.
COc1ccc(C=C(C#N)c2ccc(OC)cc2)cc1,-,-,-,-,-,-,.,.
COc1ccc(-c2nc3c(C)cc(Br)cn3c2Cc2cccc(Cl)c2)cc1OC,-,.,.,.,26,.,62,-
Cc1cc(C)c(S(=O)(=O)NCc2ccc3c(c2)cc(C)n3C)c(C)c1,-,-,-,-,39.1,-,43.4,-
CCC(C)(C)n1nnnc1C(c1cc2cc3c(cc2[nH]c1=O)OCO3)N1CCCCC1 (stereo unspecified),-,.,-,-,.,-,.,.
O=C(Nc1ccccc1)c1ccc(CSc2ncccn2)cc1,-,-,-,-,37,-,38,-
C/C(=N\OC(=O)c1ccc(F)cc1)c1nccs1,-,-,.,-,-,-,.,.
Fc1ccc2[nH]c3c(N4CCc5ccccc5C4)ncnc3c2c1,-,.,.,-,26,-,35,20
O=C(/C=C/c1ccco1)N1CCN(c2ccc(F)cc2)CC1,-,-,-,-,-,-,.,.
NC(Cc1ccccc1)c1csc(NC(=O)Nc2ccccc2Oc2ccccc2)n1 (stereo unspecified),-,.,.,-,25.0,-,27.4,-
Cc1cc(C)c(S(=O)(=O)Nc2cccc(S(=O)(=O)N3CCOCC3)c2)c(C)c1,-,-,-,-,27,-,-,-
CCOC(=O)c1c(/N=C/N(C)C)sc(/C=N/Nc2ccccc2)c1-c1ccc(Cl)cc1,-,-,.,-,26,-,33,-
O=C(CSc1nnc(COc2ccc(Cl)cc2)n1Cc1ccco1)Nc1ccc2c(c1)OCO2,.,.,.,.,25,.,-,-
COC(=O)[C@H](CC1(c2cn(S(=O)(=O)CC[Si](C)(C)C)c3ccccc23)C(=O)Nc2ccccc21)NC(=O)OC(C)(C)C (stereo partly specified),.,.,.,.,46.7,.,59.0,-
CC(C)(C)OC(=O)NCCCCCc1cn([C@@H](CO)C(=O)NCCCCCCCCCCC(=O)N2CCN(C(=O)OC(C)(C)C)CC2)nn1,-,-,.,-,53,-,34,36
O=C(N/N=C/c1ccc(O)cc1O)/C(=C/c1ccccc1)CCO,-,-,.,41.1,30.3,-,32.5,17.4
OCc1ccccc1-c1cccc2nccn12,-,.,.,-,.,-,.,.
